Screen size: about 2,100 compounds; about 770 (37%) were called active. Some of the results follow. A number with no mark means an inactive call.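 The calls were made as follows: active = by-eye trace score of 1 for enhancers or -1 for inhibitors, so actives lie on both sides (some results past the limit were not filed as active); inactive = score 0, or 3 fluorescent, or 4 baseline rise.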
These molecules were tested against G protein-activated inward rectifier potassium channel 2 (Homo sapiens) + G protein-activated inward rectifier potassium channel 1 (Homo sapiens) (UniProt P48051+P48549) (assay: GIRK1/2 thallium flux modulators, retest, confirmation, cell-based, HEK293 rmGlu8/hGIRK1/2, FluoZin-2 (AID 623911)). Conditions: HEK293 rmGlu8/hGIRK1/2, thallium flux FluoZin-2; actives lie on both sides; glutamate co-added at its EC20 level.
G protein-activated inward rectifier potassium channel 2 (Homo sapiens) + G protein-activated inward rectifier potassium channel 1 (Homo sapiens), sequence (P48051 whole entry, looked up): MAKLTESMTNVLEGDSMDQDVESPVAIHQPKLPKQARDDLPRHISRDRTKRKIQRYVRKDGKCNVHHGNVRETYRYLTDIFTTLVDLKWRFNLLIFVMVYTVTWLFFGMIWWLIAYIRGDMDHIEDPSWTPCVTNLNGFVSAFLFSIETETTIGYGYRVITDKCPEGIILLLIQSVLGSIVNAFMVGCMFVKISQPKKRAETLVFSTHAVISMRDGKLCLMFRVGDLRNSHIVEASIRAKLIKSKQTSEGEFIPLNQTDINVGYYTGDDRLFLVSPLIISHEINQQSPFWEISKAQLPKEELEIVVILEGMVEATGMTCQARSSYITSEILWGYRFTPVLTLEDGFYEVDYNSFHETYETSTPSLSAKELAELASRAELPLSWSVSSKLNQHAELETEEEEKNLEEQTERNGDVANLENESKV
G protein-activated inward rectifier potassium channel 2 (Homo sapiens) + G protein-activated inward rectifier potassium channel 1 (Homo sapiens), sequence (P48549 whole entry, looked up): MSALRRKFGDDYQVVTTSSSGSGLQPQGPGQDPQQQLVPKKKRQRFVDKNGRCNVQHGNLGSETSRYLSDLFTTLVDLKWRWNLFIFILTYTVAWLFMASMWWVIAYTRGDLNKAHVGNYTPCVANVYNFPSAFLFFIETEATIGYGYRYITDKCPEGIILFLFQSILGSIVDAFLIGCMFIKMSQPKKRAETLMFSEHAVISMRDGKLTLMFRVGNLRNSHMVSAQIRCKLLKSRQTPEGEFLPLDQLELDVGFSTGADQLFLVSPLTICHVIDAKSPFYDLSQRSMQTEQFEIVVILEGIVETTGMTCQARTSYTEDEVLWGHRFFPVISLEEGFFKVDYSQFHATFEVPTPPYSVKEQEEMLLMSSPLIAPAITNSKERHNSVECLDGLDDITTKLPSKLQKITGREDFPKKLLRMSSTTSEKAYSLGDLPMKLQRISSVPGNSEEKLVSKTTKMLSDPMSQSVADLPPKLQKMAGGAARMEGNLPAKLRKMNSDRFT

Question: How did the manual score turn out when `COC(=O)C1=NN(c2ccccc2)C2C(=O)N(c3ccccc3OC)C(=O)C12` (centres undefined) was run?
Answer: The manual score was 0.

Question: `Clc1ccccc1-c1nnc2sc(-c3ccc4c(c3)OCO4)nn12` was tested. Which manual score did it give?
Answer: Its manual score is 0.

Question: For `CN(C)CCNC(=O)c1ccc2c(c1)N(Cc1ccc(F)cc1)CCS2`, which manual score is on record?
Answer: Its manual score is -1 (active).

Question: For `CSc1nc(-c2ccccc2)[nH]c(=S)c1C(C)=O`, which manual score is on record?
Answer: The manual score was 1 (active).

Question: `CN(c1ccccc1)S(=O)(=O)c1ccc(NC(=S)NC(=O)c2ccccc2)cc1` was tested. Which manual score did it give?
Answer: Its manual score is 0.

Question: For `CCc1sc(NC(=O)CN2CCOCC2)nc1-c1ccccc1`, which manual score is on record?
Answer: Its manual score is 0.

Question: Which manual score does the source give for `Cc1ccc(Nc2n[nH]c(C)c2[N+](=O)[O-])cc1C` here?
Answer: The manual score was -0.5.

Question: How did the manual score turn out when `CCCC(=O)NC(c1cccs1)c1cc([N+](=O)[O-])c2cccnc2c1O` (centres undefined) was run?
Answer: Its manual score is 0.

Question: For `FC(F)(F)c1cnc(NNC(=S)Nc2ccc(Cl)cc2)c(Cl)c1`, which manual score is on record?
Answer: Its manual score is 1 (active).

Question: Which manual score does the source give for `Cc1cc(/C=c2/sc3nc4ccccc4n3c2=O)c(C)n1-c1ccccn1` here?
Answer: Its manual score is 0.

Question: Which manual score does the source give for `O=C(Cc1cccs1)Nc1cccnc1` here?
Answer: The manual score was 0.

Question: `CC(CCc1ccccc1)NC(=O)N1CCOCC1` (centres undefined) was tested. Which manual score did it give?
Answer: Its manual score is 0.

Question: How did the manual score turn out when `CCOc1cc(/C=N/NC(=O)CNc2cccc(C)c2)ccc1OC(=O)c1ccccc1` was run?
Answer: Its manual score is 0.

Question: `Cc1ccc(S(=O)(=O)CC(=O)Nc2ccc(S(=O)(=O)Nc3onc(C)c3C)cc2)cc1` was tested. Which manual score did it give?
Answer: Its manual score is -0.5.

Question: For `CC1CCc2c(sc(NS(=O)(=O)c3ccccc3)c2C(=O)OC(C)C)C1` (centres undefined), which manual score is on record?
Answer: The manual score was 0.

Question: Which manual score does the source give for `CCc1nnc(NS(=O)(=O)c2ccc(NC(=S)NC(=O)c3ccccc3)cc2)s1` here?
Answer: Its manual score is 0.

Question: Which manual score does the source give for `O=C(CSc1ccc2ccccc2c1Br)Nc1cccc(S(=O)(=O)NC2=NCCCCC2)c1` here?
Answer: Its manual score is 0.

Question: `CN(c1ccccc1C(=O)Nc1ccccc1C(=O)NCc1ccco1)S(C)(=O)=O` was tested. Which manual score did it give?
Answer: The manual score was 0.

Question: With `Oc1cccc(NC(=S)Nc2ccc(SC(F)F)cc2)c1` as the molecule, how does the manual score read?
Answer: The manual score was 1 (active).

Question: `COC(=O)c1ccccc1NC(=S)NC(NC(=O)c1ccccc1[N+](=O)[O-])C(Cl)(Cl)Cl` (centres undefined) was tested. Which manual score did it give?
Answer: Its manual score is 0.

Question: With `O=c1c(O)c(-c2cccs2)oc2ccccc12` as the molecule, how does the manual score read?
Answer: The manual score was 3.

Question: For `Cc1cc(C)c2nc(NC(=O)c3cc(C)on3)sc2c1`, which manual score is on record?
Answer: Its manual score is 1 (active).

Question: Which manual score does the source give for `O=C(CSc1nc(-c2ccccc2)cc(C(F)(F)F)n1)NCCN1CCOCC1` here?
Answer: The manual score was 0.

Question: With `COc1cc(/C=C2\SC(=S)NC2=O)ccc1OS(=O)(=O)c1ccccc1` as the molecule, how does the manual score read?
Answer: The manual score was 1 (active).

Question: `C=CCn1c(-c2cccs2)nc2ccccc21` was tested. Which manual score did it give?
Answer: Its manual score is 0.

Question: How did the manual score turn out when `Cc1cc(C)n(-c2nnc(C)n2/N=C/c2ccccc2OCc2ccccc2Cl)n1` was run?
Answer: The manual score was -1 (active).

Question: With `CCCN(CCC)CCNC(=O)C(NS(=O)(=O)c1ccc2c(c1)CCC(=O)N2)c1ccccc1` (centres undefined) as the molecule, how does the manual score read?
Answer: The manual score was 0.

Question: How did the manual score turn out when `CCOC(=O)N1CCN(C(=O)CSc2ncnc3ccccc23)CC1` was run?
Answer: The manual score was 0.

Question: With `CSc1nc2ccccc2cc1/C=C(\C#N)c1cccc(C)c1` as the molecule, how does the manual score read?
Answer: The manual score was 0.

Question: For `CC(C)n1cc(NC(=O)c2cc(-c3ccccc3)on2)cn1`, which manual score is on record?
Answer: The manual score was 1 (active).

Question: With `Cc1ccc(NC(=S)c2nc3ccccc3[nH]2)c(C)c1` as the molecule, how does the manual score read?
Answer: Its manual score is 1 (active).

Question: With `S=c1nc(-c2ccc(Br)cc2)oc2c1CCCC2` as the molecule, how does the manual score read?
Answer: The manual score was 1 (active).

Question: How did the manual score turn out when `CC1CCCC(NC(=S)Nc2ccc(SC(F)F)cc2)C1C` (centres undefined) was run?
Answer: The manual score was 1 (active).

Question: With `Cc1nnc(NC(=O)c2ccco2)s1` as the molecule, how does the manual score read?
Answer: The manual score was 0.

Question: How did the manual score turn out when `CCOC(=O)c1ccc(N2C(=O)C(O)=C(C(C)=O)C2c2ccccc2)cc1` (centres undefined) was run?
Answer: Its manual score is 0.

Question: With `O=C(CSc1nnc(-c2c[nH]c3ccccc23)n1-c1ccc(F)cc1)NCc1ccco1` as the molecule, how does the manual score read?
Answer: The manual score was -0.5.

Question: For `O=C(Nc1cc(Cl)ccc1Oc1ccccc1)c1ccccc1F`, which manual score is on record?
Answer: The manual score was 0.

Question: `CNC(=S)N/N=C/c1ccc(C(C)C)cc1` was tested. Which manual score did it give?
Answer: Its manual score is 0.

Question: Which manual score does the source give for `COc1cccc(C(=O)NC(=S)Nc2ccc([N+](=O)[O-])cc2C)c1` here?
Answer: Its manual score is 0.

Question: `O=C1Nc2ccccc2C12OCC1(CO2)COC2(OC1)C(=O)Nc1ccccc12` (centres undefined) was tested. Which manual score did it give?
Answer: Its manual score is 0.

Question: Which manual score does the source give for `O=C(N/N=C\c1ccc(Cl)s1)c1cccs1` here?
Answer: The manual score was 1 (active).

Question: For `Nn1c(SC/C=C/c2ccccc2)nnc1-c1ccccn1`, which manual score is on record?
Answer: The manual score was 0.

Question: `O=C(CSCc1ccc(Br)cc1)N=Nc1c(O)[nH]c2ccccc12` was tested. Which manual score did it give?
Answer: The manual score was 0.

Question: `CCOC(=O)Cc1csc(NC(=S)NC(=O)c2ccc(C)cc2)n1` was tested. Which manual score did it give?
Answer: The manual score was 1 (active).

Question: With `COc1ccc(CCNC(=O)CSc2nnc(-c3ccc(F)cc3)c3ccccc23)cc1OC` as the molecule, how does the manual score read?
Answer: Its manual score is -1 (active).

Question: `CCOc1ccc2nc(/N=C/c3c(C)[nH]n(-c4ccc(C)cc4)c3=O)sc2c1` was tested. Which manual score did it give?
Answer: The manual score was 1 (active).

Question: For `COc1ccc(-c2nnc(NC(=O)c3ccc(F)cc3)o2)cc1`, which manual score is on record?
Answer: The manual score was 1 (active).

Question: How did the manual score turn out when `CCOc1ccc(Br)cc1/C(C)=N\NC1=NCCN1` was run?
Answer: The manual score was -1 (active).

Question: `S=C(Nc1cccc(Cl)c1)Nc1cccc2cnccc12` was tested. Which manual score did it give?
Answer: Its manual score is 1 (active).

Question: How did the manual score turn out when `COC(=O)C(C)Sc1nc2c(c(=O)n(C)c(=O)n2C)n1Cc1cccc(C)c1` (centres undefined) was run?
Answer: Its manual score is 0.

Question: For `Cc1nn(CC(=O)Nc2ccc(Cl)c(S(=O)(=O)N(C)C)c2)c(C)c1[N+](=O)[O-]`, which manual score is on record?
Answer: The manual score was 1 (active).

Question: How did the manual score turn out when `Cc1ccc(-c2n[nH]c(=S)n2/N=C/c2ccc(C)s2)cc1` was run?
Answer: Its manual score is 0.

Question: `COc1cccc(-c2cc(C(=O)NC3CCCC3)no2)c1` was tested. Which manual score did it give?
Answer: Its manual score is 0.

Question: `COc1ccc(NC(=O)CSc2nnc(-c3ccccn3)n2Cc2ccco2)cc1OC` was tested. Which manual score did it give?
Answer: The manual score was 0.

Question: Which manual score does the source give for `CCOC(=O)C1=C(CC)Nc2ccccc2N=C1NC(=O)c1ccc(S(=O)(=O)N(C)C)cc1` here?
Answer: The manual score was 0.

Question: `Cc1ccccc1CNC(=O)Nc1cccs1` was tested. Which manual score did it give?
Answer: The manual score was 1 (active).

Question: Which manual score does the source give for `Cc1[nH]n(-c2ccccc2)c(=O)c1N=Nc1nccs1` here?
Answer: Its manual score is 1 (active).

Question: How did the manual score turn out when `O=C(Nc1nnc(-c2ccco2)o1)c1ccc2ccccc2c1` was run?
Answer: The manual score was 1 (active).

Question: `O=C(NNC(=S)Nc1ccccc1)c1cccc(Br)c1` was tested. Which manual score did it give?
Answer: The manual score was 0.

Question: `CC(C)CNC(=S)NC(=O)c1ccc(Cl)cc1Cl` was tested. Which manual score did it give?
Answer: The manual score was 1 (active).

Question: Which manual score does the source give for `CCCCn1c(-c2csc(C(C)C)c2)n[nH]c1=S` here?
Answer: Its manual score is 0.

Question: Which manual score does the source give for `CCN(CC)C(=S)SCC(=O)Nc1nc(=O)c2ccccc2s1` here?
Answer: The manual score was 0.

Question: With `COc1ccccc1N(C)S(=O)(=O)c1ccc(C(=O)N(CC(N)=O)C(C)C)cc1` as the molecule, how does the manual score read?
Answer: Its manual score is 0.

Question: How did the manual score turn out when `O=C(NNC(=O)c1cc(-c2ccccc2)n(-c2ccccc2)n1)c1cccc([N+](=O)[O-])c1` was run?
Answer: The manual score was 0.

Question: With `N=c1n(CCN2CCCCC2)c2ccccc2n1CC(O)COc1ccccc1` (centres undefined) as the molecule, how does the manual score read?
Answer: The manual score was -1 (active).

Question: For `CCOc1ccccc1N1CCN(C(=S)NC(=O)C23CC4CC(CC(C4)C2)C3)CC1`, which manual score is on record?
Answer: The manual score was 0.

Question: With `Cc1ccc(N=C2CCCN2Cc2ccccc2)c(C#N)c1` as the molecule, how does the manual score read?
Answer: Its manual score is -1 (active).

Question: With `O=C(COc1c(Br)cc(Br)c2cccnc12)N1CCc2ccccc2C1` as the molecule, how does the manual score read?
Answer: The manual score was 0.

Question: For `CC1(C)Cc2c(sc3[nH]c(=S)n(Cc4ccco4)c(=O)c23)CO1`, which manual score is on record?
Answer: Its manual score is 1 (active).

Question: For `CCn1c(SCC(=O)NC(=O)NCc2ccco2)nc2sc(C)c(C)c2c1=O`, which manual score is on record?
Answer: The manual score was 1 (active).

Question: `Cc1cccc(NC(=O)NC(C)CCc2ccccc2)c1` (centres undefined) was tested. Which manual score did it give?
Answer: The manual score was 1 (active).

Question: For `CN(C)S(=O)(=O)c1cccc(NC(=O)Cc2ccc(Cl)cc2)c1`, which manual score is on record?
Answer: The manual score was 1 (active).

Question: With `O=C(CCCc1nc(-c2ccc(Cl)cc2)no1)Nc1cccnc1` as the molecule, how does the manual score read?
Answer: Its manual score is 0.

Question: For `CC1CCN(c2ncccc2C(=O)O)CC1`, which manual score is on record?
Answer: Its manual score is 0.

From PubChem BioAssay AID623911 (Vanderbilt High Throughput Screening Facility, 2012)
